Among all 360,000 compounds or so, about 3,000 (0.83%) were called active. This is one part of a sample in which actives are shown more often than they occur. Unmarked numbers belong to inactive results. Cut-off read from the data, not from the text of the source: active = inhibition above about 38%; inactive = the rest.
Molecular target: G-protein coupled receptor 183 (Homo sapiens) (UniProt P32249)
Experiment: EBI2 receptor antagonists, beta-arrestin recruitment, primary screen, cell-based, luminescence, 7a,25-OHC stimulation, uHTS (AID 651636);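 note: enzyme fragment complementation signal reports receptor beta-arrestin coupling in cells; 0% = agonist plus DMSO wells and 100% = wells without agonist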
Conditions: 7a,25-OHC stimulated, at 5 µM, active compounds read high

Sequence of G-protein coupled receptor 183 (Homo sapiens) (P32249 whole entry, looked up, the tested form may be a part): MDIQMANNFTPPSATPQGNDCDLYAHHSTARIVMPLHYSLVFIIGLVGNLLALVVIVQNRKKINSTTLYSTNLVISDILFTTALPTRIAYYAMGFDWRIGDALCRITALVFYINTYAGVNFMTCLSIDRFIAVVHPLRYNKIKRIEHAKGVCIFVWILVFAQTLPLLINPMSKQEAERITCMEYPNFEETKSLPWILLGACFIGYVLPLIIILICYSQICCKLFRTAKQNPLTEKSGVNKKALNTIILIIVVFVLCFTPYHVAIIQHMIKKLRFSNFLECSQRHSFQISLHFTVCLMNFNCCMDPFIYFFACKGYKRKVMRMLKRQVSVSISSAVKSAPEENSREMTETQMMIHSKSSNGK

**Q.** With `CC(=O)OC1C2(CC3N4C(=O)C5(CO)SSC4(CC31O)C(=O)N5C)OC(C)C(C)(C)C2=O` (stereo not given) as the molecule, how does the inhibition read?
**A.** 94.4% (active)

**Q.** For `COC(=O)C1=C(c2ccc(F)cc2OCc2ccccc2)C[C@@H]2CC[C@H]1N2C(=O)NCc1ccc(OC)c(OC)c1`, which inhibition is on record?
**A.** 9.54%

**Q.** For `CCC(=O)c1ccc(OCC(=O)N2CCN(CC(=O)Nc3ccc(C)cc3)CC2)cc1`, which inhibition is on record?
**A.** 6.66%

**Q.** How did the inhibition turn out when `COC(=O)C1=C(c2cccc(OCc3ccccc3)c2)C[C@@H]2CC[C@H]1N2C(=O)NCc1ccc(Br)cc1` was run?
**A.** 19%

**Q.** How did the inhibition turn out when `CCOP(=S)(OCC)C(O)CCCCCn1c(=O)c(F)cn(C2CCCO2)c1=O` (stereo not given) was run?
**A.** -1.97%

**Q.** For `COC(=O)C1=C(c2ccc(OCc3ccccc3)cc2)C[C@@H]2CC[C@H]1N2C(=O)NCc1ccc(Cl)cc1`, which inhibition is on record?
**A.** 22.1%

**Q.** With `CCc1ccc(OCC(=O)N2CCN(CC(=O)Nc3ccccc3Cl)CC2)cc1` as the molecule, how does the inhibition read?
**A.** 73.1% (active)

**Q.** Which inhibition does the source give for `COc1cccc(C(=O)N2C[C@H]3C[C@@H](C2)c2cccc(=O)n2C3)c1` here?
**A.** -6.08%

**Q.** How did the inhibition turn out when `CN(C)c1nc(N(C)C)nc(N(C#N)CCCl)n1` was run?
**A.** 2.53%

**Q.** For `O=C1NC(=O)N(CCc2ccc(F)cc2)C(=O)/C1=C/C=C/c1ccccc1`, which inhibition is on record?
**A.** 58.5% (active)

**Q.** How did the inhibition turn out when `CC(c1ccccc1)(c1ccccc1)c1ccncc1` was run?
**A.** 11.4%

**Q.** Which inhibition does the source give for `O=C(CN1CCCCC1)Nc1ccc(Br)cc1C(=O)c1ccccc1Cl` here?
**A.** -11.6%

**Q.** With `O=C(CCC(=O)N1C[C@H]2C[C@@H](C1)c1cccc(=O)n1C2)NCc1ccccc1C(F)(F)F` as the molecule, how does the inhibition read?
**A.** -0.966%

**Q.** `O=C(Cc1ccccc1[N+](=O)[O-])N1CCN(Cc2ccc3c(c2)OCO3)CC1` was tested. Which inhibition did it give?
**A.** 5.95%

**Q.** With `CC(C)c1ccc(OCC(=O)N2CCCN(C)CC2)cc1` as the molecule, how does the inhibition read?
**A.** 2.02%

**Q.** For `C[C@H]1CN([C@@H](C)CO)C(=O)CCCn2nncc2CO[C@H]1CN(C)C(=O)Oc1cccc2ccccc12`, which inhibition is on record?
**A.** -6.15%

**Q.** Which inhibition does the source give for `COC(=O)C1=C(c2ccc(OCc3ccccc3)cc2)C[C@@H]2CC[C@H]1N2C(=O)NCc1cccc(F)c1` here?
**A.** 64.5% (active)

**Q.** Which inhibition does the source give for `Cc1cc(C)c2c(c1)NP(=S)(c1ccccc1)N2` (stereo not given) here?
**A.** 11.1%

**Q.** How did the inhibition turn out when `CN(c1ccccc1)c1ccc([N+](=O)[O-])c2nonc12` was run?
**A.** 1.86%

**Q.** `O=C(COc1ccc2ccccc2c1)N1CCN(Cc2ccncc2)CC1` was tested. Which inhibition did it give?
**A.** 66.2% (active)

**Q.** For `CC(C)(C)[C@]1(O)C[C@@H]2OC(=O)C[C@@]23C(=O)O[C@@H]2OC(=O)[C@H](O)[C@]213`, which inhibition is on record?
**A.** -2.99%

**Q.** Which inhibition does the source give for `CC[N+](CC)(CC)CCCCCCCCCC[N+](CC)(CC)CC` here?
**A.** 2.47%

**Q.** With `COC(=O)C1=C(c2ccccc2OCc2ccccc2)C[C@@H]2CC[C@H]1N2C(=O)NCc1ccc(OC)cc1` as the molecule, how does the inhibition read?
**A.** 26.2%

**Q.** With `CC(=O)Nc1ccccc1C(=O)OCC(=O)c1cccc2ccccc12` as the molecule, how does the inhibition read?
**A.** 12.7%

**Q.** With `COc1ccc(NC(=O)c2cn(CCC#N)nc2-c2ccc([N+](=O)[O-])cc2)cc1` as the molecule, how does the inhibition read?
**A.** -6.27%

Source: PubChem BioAssay AID651636 (Sanford-Burnham Center for Chemical Genomics, 2012)
